Measured values: PubChem BioAssay
For some of these results: Potency and affinity values are given separately. Activity calls are given as the source filed them.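 How the source made its calls, unless noted: active means signal rise over 3 SD above mean of control wells given weak agonist, in both repeats and first screen; inactive means the rest.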

Assays:
[1] = tested on: TRPC4 beta (transient receptor potential cation channel C4), mouse; experiment: TRPC4 cation channel opening, retest – cell-based, Fluo4 calcium, HEK293 TRPC4beta/mu-opioid, duplicates, 10 µM, confirmation (AID 2426;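 active means fluorescence ratio normalized to control raised more than 50% in primary screen plus both repeat runs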); details: Fluo4 calcium fluorescence, at 10 µM; active compounds read high
[2] = tested on: transient receptor potential cation channel C4 beta (TRPC4), mouse; experiment: TRPC4 cation channel opening, second retest – cell-based, second round, Fluo4, HEK293 TRPC4beta/mu-opioid, 1 µM, confirmation (AID 2461;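 active means primary screen active and over 50% activation in each of two duplicate runs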); details: Fluo4 calcium fluorescence, at 1 µM; active compounds read high
[3] = tested on: TRPC4 (transient receptor potential cation channel C4 beta), mouse; experiment: potentiation of DAMGO EC20 TRPC4 response – cell-based, second round, Fluo-4, HEK293 TRPC4beta/mu-opioid, 1 µM, confirmation (AID 2554;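 active means primary screen hit whose fluorescence ratio, in both repeats, exceeds the weak agonist control mean by 3 SD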); details: DAMGO EC20, Fluo-4 calcium flux, at 1 µM; active compounds read high
[4] = tested on: TRPC4 beta (transient receptor potential cation channel C4), mouse; experiment: potentiation of DAMGO EC20 TRPC4 response – cell-based, Fluo-4, HEK293 TRPC4beta/mu-opioid, confirmation (AID 2555;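 active means primary screen hit whose calcium fluorescence ratio, in both repeats, exceeds the weak agonist control mean by 3 SD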); details: DAMGO EC20, Fluo-4 calcium flux, at 10 µM; active compounds read high
[5] = biological target: Short transient receptor potential channel 4 (Mus musculus) (UniProt Q9QUQ5); experiment: blockers of DAMGO-evoked TRPC4 calcium flux – cell-based, Fluo4, HEK293 TRPC4beta/mu-opioid, confirmation (AID 2636;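 active means calcium signal cut by more than 3 SD below the full-agonist control yet still positive, in both repeats and the earlier primary screen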); details: at 10 µM; active compounds read high
Short transient receptor potential channel 4 (Mus musculus), sequence (Q9QUQ5 whole entry, looked up): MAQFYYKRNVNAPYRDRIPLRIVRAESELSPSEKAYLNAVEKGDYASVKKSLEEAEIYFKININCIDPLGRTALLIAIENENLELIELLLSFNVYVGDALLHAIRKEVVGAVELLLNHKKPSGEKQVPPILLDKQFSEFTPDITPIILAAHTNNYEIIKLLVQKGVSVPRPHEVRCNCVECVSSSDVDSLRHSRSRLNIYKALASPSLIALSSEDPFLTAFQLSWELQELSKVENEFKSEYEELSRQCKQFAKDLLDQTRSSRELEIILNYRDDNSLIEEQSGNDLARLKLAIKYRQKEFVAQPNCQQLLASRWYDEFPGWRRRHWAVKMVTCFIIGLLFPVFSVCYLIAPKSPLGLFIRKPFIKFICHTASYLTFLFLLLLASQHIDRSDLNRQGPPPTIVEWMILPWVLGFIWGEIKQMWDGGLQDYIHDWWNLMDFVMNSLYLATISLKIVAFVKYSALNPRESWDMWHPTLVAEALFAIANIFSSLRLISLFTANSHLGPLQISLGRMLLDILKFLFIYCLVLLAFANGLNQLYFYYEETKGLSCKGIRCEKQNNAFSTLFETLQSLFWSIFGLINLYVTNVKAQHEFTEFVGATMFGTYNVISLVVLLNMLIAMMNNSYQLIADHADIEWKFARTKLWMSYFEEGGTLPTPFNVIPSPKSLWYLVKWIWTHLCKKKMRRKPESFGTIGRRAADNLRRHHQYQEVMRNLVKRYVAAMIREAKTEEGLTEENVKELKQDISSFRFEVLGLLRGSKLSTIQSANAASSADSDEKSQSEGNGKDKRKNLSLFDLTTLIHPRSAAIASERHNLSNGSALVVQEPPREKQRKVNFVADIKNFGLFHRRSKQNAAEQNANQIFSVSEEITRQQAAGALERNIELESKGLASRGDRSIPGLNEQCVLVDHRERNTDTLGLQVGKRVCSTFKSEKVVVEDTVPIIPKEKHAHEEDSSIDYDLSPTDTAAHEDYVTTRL

[6] = biological target: Short transient receptor potential channel 4 (Mus musculus) (UniProt Q9QUQ5); experiment: blockers of DAMGO-evoked TRPC4 calcium flux – cell-based, second round, Fluo4, HEK293 TRPC4beta/mu-opioid, 1 µM, confirmation (AID 2637;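 active means calcium signal ratio cut to more than 3 SD under the fully stimulated control mean yet still positive, in both repeats and the primary screen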;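 on inhibition: percent of integrated ratio relative to wells lacking test compound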); details: at 1 µM; active compounds read high
[7] = biological target: Short transient receptor potential channel 4 (Mus musculus) (UniProt Q9QUQ5); experiment: calcium entry via TRPC4 opening agents – cell-based, HEK293 TRPC4/mu-opioid, Fluo-4 calcium, dose response (AID 434937;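 active means primary screen activator hit with a dose response curve and TRPC4 channel activation at any tested dose; inactive means no activation, no dose response, or not a primary hit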)
[8] = biological target: Short transient receptor potential channel 4 (Mus musculus) (UniProt Q9QUQ5); experiment: potentiation of DAMGO-evoked TRPC4 calcium signal – cell-based, HEK293 TRPC4/mu-opioid, Fluo-4 calcium, EC20 DAMGO, dose response (AID 434941;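 active means earlier screen potentiator hit that boosts the TRPC4 ion channel at some dose, with a dose response; inactive means no potentiation, no dose response, or not a prior hit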;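 further: calcium entry triggered by an EC20 dose of DAMGO at the co-expressed mu-opioid receptor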)
[9] = biological target: Short transient receptor potential channel 6 (Mus musculus) (UniProt Q61143); experiment: TRPC6 blockade by TRPC4 inhibitor hits – cell-based, HEK293, membrane potential dye, duplicate, selectivity assay for TRPC4 inhibitor project, confirmation (AID 434948;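 active means active in primary screen and both duplicates, each dropping signal beyond three positive-control SD with fluorescence still positive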); details: HEK293 TRPC6, membrane potential dye fluorescence, at 10 µM, stimulated with maximal-effect acetylcholine; active compounds read high
Short transient receptor potential channel 6 (Mus musculus), sequence (Q61143 whole entry, looked up): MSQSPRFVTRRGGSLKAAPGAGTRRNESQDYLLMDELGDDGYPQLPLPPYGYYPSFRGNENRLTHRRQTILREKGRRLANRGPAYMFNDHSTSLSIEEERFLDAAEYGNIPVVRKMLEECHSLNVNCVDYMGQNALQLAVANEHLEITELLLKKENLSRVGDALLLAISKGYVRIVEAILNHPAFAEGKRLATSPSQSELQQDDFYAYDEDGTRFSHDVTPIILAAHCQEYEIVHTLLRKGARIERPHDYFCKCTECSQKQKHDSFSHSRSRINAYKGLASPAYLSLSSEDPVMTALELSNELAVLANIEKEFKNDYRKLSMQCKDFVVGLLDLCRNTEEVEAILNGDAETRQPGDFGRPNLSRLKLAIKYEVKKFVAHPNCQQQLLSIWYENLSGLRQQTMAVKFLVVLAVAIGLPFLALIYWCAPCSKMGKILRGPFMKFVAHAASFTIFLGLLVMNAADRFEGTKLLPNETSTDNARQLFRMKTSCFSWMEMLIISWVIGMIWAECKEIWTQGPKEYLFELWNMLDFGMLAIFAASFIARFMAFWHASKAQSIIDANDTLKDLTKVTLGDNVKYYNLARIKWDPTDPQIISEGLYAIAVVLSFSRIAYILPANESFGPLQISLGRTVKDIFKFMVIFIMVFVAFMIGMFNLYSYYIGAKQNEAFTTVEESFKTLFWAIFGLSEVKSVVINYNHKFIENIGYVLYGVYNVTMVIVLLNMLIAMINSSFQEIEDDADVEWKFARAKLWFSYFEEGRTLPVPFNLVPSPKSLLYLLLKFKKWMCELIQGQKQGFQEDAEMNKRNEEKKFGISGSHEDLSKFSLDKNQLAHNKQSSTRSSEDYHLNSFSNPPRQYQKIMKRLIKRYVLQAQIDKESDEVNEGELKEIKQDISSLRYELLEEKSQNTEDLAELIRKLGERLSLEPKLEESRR

[10] = biological target: Short transient receptor potential channel 6 (Mus musculus) (UniProt Q61143); experiment: TRPC6 opening by TRPC4 activator hits – cell-based, HEK293, membrane potential dye, duplicate, selectivity assay for TRPC4 activator project, confirmation (AID 434950;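 active means membrane potential signal rise above negative control mean plus 3 SD in both duplicates, also active in the earlier TRPC4 screen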); details: HEK293 TRPC6, membrane potential fluorescence, at 10 µM; activation: active compounds read high; outcome: activation
[11] = biological target: Short transient receptor potential channel 6 (Mus musculus) (UniProt Q61143); experiment: positive modulators of mouse TRPC6 channel – HEK293 cells, membrane potential dye, duplicate, selectivity assay for TRPC4 potentiator project, confirmation (AID 434952;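 active means compound raising the membrane signal above positive-control mean plus 3 SD in both repeats, and a primary screen hit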); details: HEK293 TRPC6, membrane potential dye fluorescence, at 10 µM, maximal acetylcholine added after compound; active compounds read high
[12] = biological target: Short transient receptor potential channel 4 (Mus musculus) (UniProt Q9QUQ5); experiment: calcium flux activators in TRPC4/5HT1a cells, counter-screen for TRPC4 activator project, cell-based, second counter screen, HEK293 TRPC4/5HT1a, Fluo-4 (AID 434977;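 active means calcium signal rise above buffer-control mean plus 5 SD in both duplicates, and also a hit in the primary screen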); details: Fluo-4 calcium flux, at 10 µM; active compounds read high
[13] = serotonin-gated TRPC4 signal block – cell-based, second counter screen, HEK293 TRPC4/5HT1a, Fluo-4, counter-screen for TRPC4 inhibitor project, confirmation (AID 434978;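 active means primary screen active whose calcium signal fell more than 3 SD beyond the full-serotonin control mean in both duplicate plates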;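 on outcome: serotonin given first at submaximal then at maximal dose after compound preincubation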); details: Fluo-4 calcium flux, at 10 µM, serotonin added to trigger calcium flux; active compounds read high
[14] = tested on: TRPC4 (mouse), co-expressed with 5HT1a in HEK293; experiment: enhancement of serotonin-evoked TRPC4 response – cell-based, second counter screen, HEK293 TRPC4/5HT1a, Fluo-4, counter-screen for TRPC4 potentiator project, confirmation (AID 434979); details: Fluo-4 calcium flux, at 10 µM, serotonin added at its EC20 dose; active compounds read high
[15] = nonspecific calcium rise without TRPC4 – cell-based, HEK293 mu-opioid receptor line, counter-screen for TRPC4 activator project, confirmation (AID 449723;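 active means hit in primary screen, with calcium signal over 5 SD above buffer well mean in both duplicates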;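 further: counter screen cells carry the mu-opioid receptor alone and lack TRPC4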); details: HEK293 mu-opioid cells, Fluo-4 calcium fluorescence, at 10 µM; active compounds read high
[16] = nonspecific potentiation of DAMGO calcium response – cell-based, HEK293 mu-opioid receptor line, counter-screen for TRPC4 allosteric potentiator project, confirmation (AID 449724;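 active means calcium signal rise more than 3 SD above the low-dose agonist control mean, in both duplicate plates and the primary screen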); details: HEK293 mu-opioid receptor cells, Fluo-4 calcium flux, at 10 µM, compound added before EC20 DAMGO stimulus; active compounds read high
[17] = nonspecific flux increase, KCNQ1-free cells – parental CHO cells, counter-screen for KCNQ1 potentiator project (AID 493006;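 active means duplicate-averaged activation above buffer control mean plus 5 SD of those controls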); details: parental CHO-K1 cells, FluxOR thallium flux, at 10 µM; active compounds read high
[18] = biological target: Potassium voltage-gated channel subfamily KQT member 1 (Homo sapiens) (UniProt P51787); experiment: enhancement of KCNQ1 channel thallium flux – FluxOR thallium flux, CHO cells, duplicates, confirmation (AID 493007;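 active means potentiation averaged over duplicate wells exceeding buffer-only control mean by more than 3 SD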;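 further: cells depolarized by a potassium plus thallium sulfate stimulus after compound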); details: KCNQ1 cell line, FluxOR thallium flux fluorescence, at 10 µM; active compounds read high, % of reference activator effect, buffer zero
Potassium voltage-gated channel subfamily KQT member 1 (Homo sapiens), sequence (P51787 whole entry, looked up): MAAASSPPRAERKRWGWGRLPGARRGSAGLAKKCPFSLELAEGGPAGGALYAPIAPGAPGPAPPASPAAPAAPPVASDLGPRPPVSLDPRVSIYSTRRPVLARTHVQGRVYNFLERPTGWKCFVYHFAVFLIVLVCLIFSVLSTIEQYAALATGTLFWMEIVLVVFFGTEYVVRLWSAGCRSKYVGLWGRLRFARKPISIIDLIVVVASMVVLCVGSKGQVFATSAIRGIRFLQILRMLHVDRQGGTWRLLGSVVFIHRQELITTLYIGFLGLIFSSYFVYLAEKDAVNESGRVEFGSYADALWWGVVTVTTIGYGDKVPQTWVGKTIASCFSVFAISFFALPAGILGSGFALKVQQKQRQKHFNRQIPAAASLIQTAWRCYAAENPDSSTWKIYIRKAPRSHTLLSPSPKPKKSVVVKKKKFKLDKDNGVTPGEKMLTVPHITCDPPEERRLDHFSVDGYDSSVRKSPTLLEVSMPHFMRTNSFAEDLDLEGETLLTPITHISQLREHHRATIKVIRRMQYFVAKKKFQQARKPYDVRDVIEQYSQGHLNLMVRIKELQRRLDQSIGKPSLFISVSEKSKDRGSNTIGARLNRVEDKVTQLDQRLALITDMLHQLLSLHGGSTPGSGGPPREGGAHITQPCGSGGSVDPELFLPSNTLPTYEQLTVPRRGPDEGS

[19] = biological target: Potassium voltage-gated channel subfamily KQT member 2 (Rattus norvegicus) (UniProt O88943); experiment: KCNQ2 thallium flux enhancement – KCNQ2-CHO-K1 cells, selectivity assay for KCNQ1 potentiator project (AID 493009;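 active means mean duplicate potentiation above the buffer control mean plus 5 SD of buffer wells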;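 further: assay conditions were tuned for KCNQ1 rather than KCNQ2 modulators; signal is max minus min fluorescence divided by baseline after thallium stimulus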); details: FluxOR thallium flux fluorescence, at 10 µM; active compounds read high, scaled: buffer 0, activator control 100
Potassium voltage-gated channel subfamily KQT member 2 (Rattus norvegicus), sequence (O88943 whole entry, looked up): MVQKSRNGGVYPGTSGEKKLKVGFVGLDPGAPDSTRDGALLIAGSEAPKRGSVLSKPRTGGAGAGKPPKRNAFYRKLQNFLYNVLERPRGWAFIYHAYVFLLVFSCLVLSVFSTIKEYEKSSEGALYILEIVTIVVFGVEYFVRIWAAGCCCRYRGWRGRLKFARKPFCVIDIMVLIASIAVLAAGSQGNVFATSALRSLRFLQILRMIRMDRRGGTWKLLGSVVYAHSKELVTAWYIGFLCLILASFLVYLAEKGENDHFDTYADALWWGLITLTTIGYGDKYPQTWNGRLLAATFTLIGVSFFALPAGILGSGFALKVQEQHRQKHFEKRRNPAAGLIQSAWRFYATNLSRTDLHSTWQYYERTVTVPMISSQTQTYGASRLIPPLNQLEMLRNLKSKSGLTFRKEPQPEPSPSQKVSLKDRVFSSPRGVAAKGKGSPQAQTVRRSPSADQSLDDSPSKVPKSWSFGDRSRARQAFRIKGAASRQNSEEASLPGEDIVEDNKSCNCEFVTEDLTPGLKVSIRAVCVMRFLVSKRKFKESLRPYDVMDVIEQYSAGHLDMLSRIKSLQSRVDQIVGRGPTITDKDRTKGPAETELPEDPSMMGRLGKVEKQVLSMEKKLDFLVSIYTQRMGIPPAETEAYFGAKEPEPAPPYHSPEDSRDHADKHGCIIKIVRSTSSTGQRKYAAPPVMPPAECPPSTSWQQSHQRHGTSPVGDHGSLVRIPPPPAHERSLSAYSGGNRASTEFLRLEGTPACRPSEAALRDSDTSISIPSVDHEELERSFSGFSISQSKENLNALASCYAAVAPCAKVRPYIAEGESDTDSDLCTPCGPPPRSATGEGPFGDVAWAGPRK

[20] = biological target: Potassium voltage-gated channel subfamily KQT member 1 (Homo sapiens) (UniProt P51787); experiment: KCNQ1 activators by electrophysiology – IonWorks patch clamp, KCNQ1-CHO cells, orthogonal assay for KCNQ1 potentiator project, confirmation (AID 493184;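 active means current rise at least 3 SD above the untreated control mean in each of two repeat wells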); details: automated patch clamp current, at 10 µM; active compounds read high

CCOC(=O)c1c(NC(=O)C2CC(Cl)=CCC2C(=O)O)sc2c1CCCCC2 (configuration not stated)
inactive: outcome [1] | outcome [2] | outcome [3] | outcome [4] | outcome [7] | outcome [8] | outcome [9] | outcome [10] | outcome [11] | outcome [12] | outcome [14] | outcome [15] | outcome [16]
active: inhibition [5] 96% | inhibition [6] 43% | inhibition [13] 31.8%

CCOc1ccc(-c2cc(NC(=O)c3c(F)cccc3F)c(C(=O)O)s2)cc1
active: inhibition [5] 98% | inhibition [6] 41% | inhibition [13] 6.94%
inactive: outcome [1] | outcome [2] | outcome [3] | outcome [4] | outcome [7] | outcome [8] | outcome [9] | outcome [10] | outcome [11] | outcome [12] | outcome [14] | outcome [15] | outcome [16]

Cc1cccc(C(=O)Nc2sc(-c3ccccc3)cc2C(=O)O)c1
active: inhibition [5] 98% | inhibition [13] 19.4%
inactive: outcome [1] | outcome [2] | outcome [3] | outcome [4] | outcome [6] | outcome [7] | outcome [8] | outcome [9] | outcome [10] | outcome [11] | outcome [12] | outcome [14] | outcome [15] | outcome [16]

CC(C)Cc1cc(CN2CCCC(CO)(Cc3cccc(Cl)c3)C2)[nH]n1 (configuration not stated)
inactive: outcome [1] | outcome [2] | outcome [3] | outcome [4] | outcome [6] | outcome [7] | outcome [8] | outcome [9] | outcome [10] | outcome [11] | outcome [12] | outcome [14] | outcome [15] | outcome [16]
active: inhibition [5] 91% | inhibition [13] 42.2%

CCOC(=O)C(C)Sc1nc2c(c(=O)[nH]c(=O)n2C)n1Cc1ccc(Cl)cc1 (configuration not stated)
inactive: outcome [1] | outcome [2] | outcome [3] | outcome [4] | outcome [7] | outcome [8] | outcome [9] | outcome [10] | outcome [11] | outcome [12] | outcome [14] | outcome [15] | outcome [16]
active: inhibition [5] 93% | inhibition [6] 68% | inhibition [13] 19.9%

CCc1ccc2nc(N=C(N)N)nc(C)c2c1
active: inhibition [5] 93%
inactive: outcome [1] | outcome [2] | outcome [3] | outcome [4] | outcome [6] | outcome [7] | outcome [8] | outcome [9] | outcome [10] | outcome [11] | outcome [12] | outcome [13] | outcome [14] | outcome [15] | outcome [16]

Cc1cccc(C)c1N1CCc2cn[nH]c21
inactive: outcome [1] | outcome [2] | outcome [3] | outcome [4] | outcome [6] | outcome [7] | outcome [8] | outcome [9] | outcome [10] | outcome [11] | outcome [12] | outcome [14] | outcome [15] | outcome [16]
active: inhibition [5] 84% | inhibition [13] 31.5%

CC1CCN(c2nc(Cl)nc(Nc3ccc([N+](=O)[O-])cc3)n2)CC1
inactive: outcome [1] | outcome [2] | outcome [3] | outcome [5] | outcome [6] | outcome [7] | outcome [9] | outcome [10] | outcome [11] | outcome [12] | outcome [13] | outcome [15] | outcome [16]
active: potentiation [4] 15% | potentiation [14] 66%

Cc1ccc(/C=N/NC(=O)NC2CCCCC2)o1
active: potentiation [3] 10% | potentiation [4] 54% | potentiation [14] 69.9%
inactive: outcome [1] | outcome [2] | outcome [5] | outcome [6] | outcome [7] | outcome [9] | outcome [10] | outcome [11] | outcome [12] | outcome [13] | outcome [15] | outcome [16]

C=CCSc1nc2c(c(=O)[nH]c(=O)n2C)n1C/C=C(/C)Cl
inactive: outcome [1] | outcome [2] | outcome [3] | outcome [4] | outcome [7] | outcome [8] | outcome [9] | outcome [10] | outcome [11] | outcome [12] | outcome [14] | outcome [15] | outcome [16] | outcome [17] | outcome [18] | outcome [19] | outcome [20]
active: inhibition [5] 85% | inhibition [6] 57% | inhibition [13] 32.5%

O=c1[nH][nH]c(-c2ccccc2)c1C=Nc1ccc(Cl)cc1
active: potentiation [14] 79.8%
inactive: outcome [1] | outcome [2] | outcome [3] | outcome [4] | outcome [5] | outcome [6] | outcome [7] | outcome [9] | outcome [10] | outcome [11] | outcome [12] | outcome [13] | outcome [15] | outcome [16]

O=C(NCc1ccccc1)C1=C[C@H](c2ccc(Br)cc2)C[C@H](OCc2ccc(CO)cc2)O1
inactive: outcome [1] | outcome [2] | outcome [3] | outcome [5] | outcome [6] | outcome [7] | outcome [9] | outcome [10] | outcome [11] | outcome [12] | outcome [13] | outcome [15] | outcome [16]
active: potentiation [4] 35% | potentiation [14] 97.6%

O=[N+]([O-])c1ccc(/C=N/Nc2nc(N3CCCCC3)nc(N3CCCCC3)n2)o1
inactive: outcome [1] | outcome [2] | outcome [3] | outcome [5] | outcome [6] | outcome [7] | outcome [9] | outcome [10] | outcome [11] | outcome [12] | outcome [13] | outcome [15] | outcome [16]
active: potentiation [4] 21% | potentiation [14] 59.2%

CC1=NN(c2ccccc2)C(=O)/C1=C/c1c(O)n(-c2ccc(F)c(Cl)c2)[nH]c1=O
active: inhibition [5] 97% | inhibition [13] 17.1%
inactive: outcome [1] | outcome [2] | outcome [3] | outcome [4] | outcome [6] | outcome [7] | outcome [8] | outcome [9] | outcome [10] | outcome [11] | outcome [12] | outcome [14] | outcome [15] | outcome [16] | outcome [17] | outcome [18] | outcome [19] | outcome [20]

Cc1ccc(/C=C/C(=O)c2ccc(O)cc2)cc1
active: inhibition [5] 76% | inhibition [6] 38% | inhibition [13] 15.8%
inactive: outcome [1] | outcome [2] | outcome [3] | outcome [4] | outcome [7] | outcome [8] | outcome [9] | outcome [10] | outcome [11] | outcome [12] | outcome [14] | outcome [15] | outcome [16] | outcome [17] | outcome [18] | outcome [19] | outcome [20]
